PubChem BioAssay (NCATS)
Inconclusive results are not listed. Active and inactive are the calls of the source. Unless noted, the call rests on the fitted dose curve; in most records, active means well fitted curve in the direction sought with a large enough effect; inconclusive means small, poorly fitted or top-dose-only effect, or another doubt; inactive means no such curve, though single readings can be large; an effect the other way counts as inactive or inconclusive.

Legend:
[1] = qHTS profiling of the MIPE4 collection as inhibitors of Plasmodium falciparum (DD2) proliferation (AID 743345; call rule not given here); conditions: P. falciparum Dd2 in erythrocytes, SYBR Green DNA, 72 h; at 28.5 µM (top of the series) unless noted
Outline: (§1)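 Parasite DNA was quantified by SYBR Green I fluorescence (ex 485, em 535 nm) after overnight lysis in saponin/Triton buffer at room temperature. Cultures at 0.3% parasitemia and 2.5% hematocrit were first exposed to compound for 72 h at 37 C; signals were normalised to artemisinin (0.29 uM) and vehicle wells.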

[2] = qHTS profiling of the MIPE4 collection as inhibitors of Plasmodium falciparum (DD2) proliferation (Rep 2) (AID 743346; call rule not given here); conditions: P. falciparum Dd2 in erythrocytes, SYBR Green DNA, 72 h; at 28.5 µM (top of the series) unless noted
Outline: as §1

[3] = qHTS profiling of the MIPE4 collection as inhibitors of Plasmodium falciparum (HB3) proliferation (AID 743347; call rule not given here;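 further: plate controls were DMSO vehicle wells for no effect and artemisinin wells for full effect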); conditions: P. falciparum HB3 in erythrocytes, SYBR Green DNA, 72 h; at 28.5 µM (top of the series) unless noted
Outline: as §1

[4] = High-throughput drug toxicity screening in the BPDCN cell line Gen2.2 (AID 1224824; call rule not given here;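 further: cells exposed to compounds for 48 h before reading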); conditions: Gen2.2 BPDCN cells; at 45.8 µM (top of the series) unless noted
Outline: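 CellTiter-Glo luminescence read after 48 h compound exposure at 37 C defines viability; percent activity set with DMSO as 100% and bortezomib (9.2 uM final) as 0%. 500 exponentially growing cells per well, RPMI plus 10% FBS.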

[5] = High-throughput drug toxicity screening in the BPDCN cell line Cal-1 (AID 1224825; call rule not given here); conditions: Cal-1 BPDCN cell viability, qHTS; at 45.8 µM (top of the series) unless noted
Outline: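 Viability of the BPDCN line Cal-1 is measured as ATP-based luminescence (CellTiter-Glo) following 48 h incubation with compounds. Percent activity uses DMSO-treated wells as 100% and 9.2 uM bortezomib as 0%.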

[6] = qHTS assay for measurement of the activity of small molecule inhibitors on Zika virus induced Caspase-3 activity in human iPSC derived neural progenitor cells (hNPCs) (AID 1224857); further: % of control where 0% means no effect; nearly all actives have a fitted effect of over 65% in size
Outline: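 Human iPSC-derived neural progenitor cells pretreated 1 hr with compounds, then infected with Zika virus (2 FFU/cell) for 6 hours at 37 C. Caspase-3/7 measured by Caspase-Glo luminescence; % inhibition calculated from induction scaled to uninfected (0%) and infected (100%) wells.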

[7] = qHTS assay for measurement of the activity of small molecule inhibitors on Zika virus induced Caspase-3 activity in human astrocytoma cells (AID 1224859);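 further: plate controls were ZIKV-infected untreated cells for no effect and uninfected cells for full effect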
Outline: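 SNB-19 astrocytoma cells, 250/well, pretreated 1 h with compounds, then Zika virus at 2 FFU/cell for 6 h at 37 C; Caspase-Glo 3/7 luminescence after 30 min; percent inhibition normalised to uninfected and infected controls.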

[8] = qHTS Screen of the MIPE 4.0 Collection Against Ewings Sarcoma (RDES) (AID 1259252); further: nearly all actives have a fitted effect of over 35% in size; further: potency means the concentration at half of the fitted maximal effect
Outline: (§2)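 Measured: ATP luminescence (CellTiter-Glo) 10 min after reagent addition, following 48 h drug treatment. Relative luciferase units converted to percent activity, with no-cell wells as full and DMSO wells as zero inhibition.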

[9] = qHTS Screen of the MIPE 4.0 Collection Against Ewings Sarcoma (TC71) (AID 1259253); further: nearly all actives have a fitted effect of over 40% in size; further: potency means the concentration at half of the fitted maximal effect
Outline: as §2

[10] = qHTS Screen of the MIPE 4.0 Collection Against Ewings Sarcoma (EW8) (AID 1259255); further: nearly all actives have a fitted effect of over 35% in size; further: potency means the concentration at half of the fitted maximal effect;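 on viability: 100% = DMSO-treated cells and 0% = medium-only wells without cells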
Outline: as §2

[11] = qHTS Screen of the MIPE 4.0 Collection Against Ewings Sarcoma (TC32) (AID 1259256); further: nearly all actives have a fitted effect of over 45% in size; further: potency means the concentration at half of the fitted maximal effect
Outline: as §2

[12] = qHTS profiling of the MIPE4 collection as inhibitors of Plasmodium falciparum (3D7) proliferation (AID 743344; call rule not given here;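 further: scaled between DMSO vehicle wells and 0.29 µM artemisinin as full inhibition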); conditions: P. falciparum 3D7 in erythrocytes, SYBR Green DNA fluorescence, 72 h; at 28.5 µM (top of the series) unless noted
Outline: as §1

[13] = qHTS assay for cell viability of HEK293 cells (AID 743288); conditions: ATP luminescence (CellTiter-Glo), 18 h, stronger effect = lower value; further: on the % scale 0 is the no-effect control and ±100 the full control effect; nearly all actives have a fitted effect of over 50% in size
Outline: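 Readout is luciferase-coupled ATP content (CellTiter-Glo luminescence, 30 min room temperature) as a measure of metabolically competent cells. Parental HEK293 cells were plated 5 h or more before compound addition, then treated 18 h at 37 C.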

| SMILES | parasite growth remaining, % of DMSO control (lower = more inhibition) [1] [%] | parasite growth, % of control (lower = inhibition) [2] [%] | growth, % of control [3] [%] | cell viability, % of control (lower = more cytotoxic) [4] [%] | viability (% of control) [5] [%] | Potency [6] | Potency [7] | Potency [8] | Potency [9] | Potency [10] | Potency [11] | parasite growth, % of DMSO control [12] [%] | max response [13] |
| --- | --- | --- | --- | --- | --- | --- | --- | --- | --- | --- | --- | --- | --- |
| CCc1cnn2c(NCc3ccc[n+]([O-])c3)cc(N3CCCC[C@@H]3CCO)nc12 | 14 | 12.6 | 8.08 | 4.38 | 3.16 | inactive | inactive | 41.8 nM (active) | 26.4 nM (active) | 23.5 nM (active) | 23.5 nM (active) |  |  |
| CCOC(=O)N1CCN([N+]([O-])=NOc2ccc([N+](=O)[O-])cc2C#N)CC1 | 23.5 | 17.1 | 19.1 | 17.2 | 10.9 | inactive | inactive | 2090 nM (active) | 2640 nM (active) | 2350 nM (active) | 2640 nM (active) |  |  |
| c1coc(CNc2ncnc3nc[nH]c23)c1 | 26.3 |  |  | 90.9 | 102 | inactive | inactive | inactive | inactive | inactive | inactive |  |  |
| C=C(C)[C@@H]1CC[C@]2(C(=O)O)CC[C@]3(C)[C@H](CC[C@@H]4[C@@]5(C)CC[C@H](O)C(C)(C)[C@@H]5CC[C@]43C)[C@@H]12 | 20.6 |  |  | 61.6 | 85.4 | inactive | inactive | inactive | inactive | inactive | inactive |  |  |
| COc1cc(OC)c(NC(=O)Nc2cc(C)on2)cc1Cl |  | 54.6 | 81.5 | 187 | 80.9 | inactive | inactive | inactive | inactive | inactive | inactive | 69.1 |  |
| Cc1ccc2nc(NCCN)c3ncc(C)n3c2c1 | 41.2 | 33.4 | 81.1 | 2.46 | 3.39 | inactive | inactive | 6620 nM (active) | 4180 nM (active) | 9350 nM (active) | 4690 nM (active) |  |  |
| CC(=O)OCC(=O)[C@@]1(O)CC[C@H]2[C@@H]3CCC4=CC(=O)CC[C@]4(C)[C@@H]3C(=O)C[C@@]21C | 93.2 | 122 | 96.5 | 108 | 111 | inactive | inactive | inactive | inactive | inactive | inactive |  |  |
| CC(=O)OC[C@@H]1O[C@@H](n2ccc(=O)[nH]c2=O)[C@H](OC(C)=O)[C@H]1OC(C)=O | 115 | 141 | 250 | 154 | 104 | inactive | inactive | inactive | inactive | inactive | inactive |  |  |
| COc1cc(OC)cc(-c2ccc3ncc4ccc(=O)n(-c5ccc(N6CCNCC6)c(C(F)(F)F)c5)c4c3c2)c1 | 5.58 | 18.6 | 9.36 | 13.6 | 5.34 | inactive | inactive | 2960 nM (active) | 2640 nM (active) | 4180 nM (active) | 3320 nM (active) |  |  |
| CCOc1cc2ncc(C#N)c(Nc3ccc(OCc4ccccn4)c(Cl)c3)c2cc1NC(=O)C=CCN(C)C | 7.24 | 12.3 | 2.73 | 4.27 | 13.3 | inactive | inactive | 118 nM (active) | 2350 nM (active) | 6620 nM (active) | 2960 nM (active) |  |  |
| NC(=O)c1ncn([C@@H]2O[C@H](CO)[C@@H](O)[C@@H]2O)c1O | 33.1 | 102 | 71.4 | 113 | 102 | inactive | inactive | inactive |  | inactive | inactive | 109 |  |
| COc1cc(O)c2c(c1)C1OC1C[C@H](O)[C@H](O)C(=O)C=CC[C@H](C)OC2=O (stereo partly specified) | 10.6 | 6.84 | 2.42 | 3.33 | 5.65 | inactive | inactive | 16600 nM (active) |  | 7430 nM (active) | 7430 nM (active) | 5.71 |  |
| CC[C@H](CC[C@@H](C)[C@H]1CC[C@H]2[C@@H]3CC=C4C[C@@H](O)CC[C@]4(C)[C@@H]3CC[C@]12C)C(C)C |  |  | 100 | 114 | 107 | inactive | inactive | inactive | inactive | inactive | inactive |  |  |
| OC[C@@H](O)[C@@H](O)[C@H](O)[C@@H](O)CO | 91.5 | 92 |  | 201 | 126 | inactive | inactive | inactive |  | inactive | inactive | 100 | -5.81% (inactive) |
| COc1cc([C@@H]2c3cc4c(cc3[C@H](O)[C@H]3COC(=O)[C@@H]23)OCO4)cc(OC)c1OC |  | 29.1 |  | 21.3 | 11.1 | inactive | inactive | 74.3 nM (active) |  | 105 nM (active) | 37.2 nM (active) |  |  |
| COC(=O)[C@@H]1CC2=CC(=O)CC[C@]2(C)[C@@]23O[C@@H]2C[C@@]2(C)[C@H](CC[C@@]24CCC(=O)O4)[C@@H]13 | 87.1 | 61.4 |  | 132 | 108 | inactive | inactive | inactive |  | inactive | inactive | 74.7 |  |
